This is an account of results in PubChem BioAssay (NCATS).

Records with an inconclusive call do not appear. Active and inactive are the calls of the source. Unless noted, calls come from the whole dose curve; as a rule, active = well fitted curve in the direction sought with a large enough effect; inconclusive = small, poorly fitted or top-dose-only effect, or another doubt; inactive = no such curve, though single readings can be large; an effect the other way counts as inactive or inconclusive.

Assay [1] in a line: qHTS assay for measurement of the activity of small molecule inhibitors on Zika virus induced Caspase-3 activity in human iPSC derived neural progenitor cells (hNPCs) (AID 1224857). Note: nearly all actives have a fitted effect of over 65% in size. The procedure, abridged: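 hNPCs seeded 350 cells/well, cultured 16–20 h; compounds added 1 h before ZIKV (2 FFU/cell), 37 C 6 h. Caspase-Glo 3/7 luminescence after 30 min RT; % inhibition from induction scaled to uninfected (0%) and infected (100%) wells.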
A general note: qHTS replaces the single test concentration by a dilution series.

Assay [2] is described as follows: qHTS assay for measurement of the activity of small molecule inhibitors on Zika virus induced Caspase-3 activity in human astrocytoma cells (AID 1224859). The procedure, abridged: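 Luminescence read-out (Caspase-Glo 3/7, 30 min RT) of caspase activity in SNB-19 cells infected 6 h with ZIKV, 2 FFU/cell, after 1 h compound pretreatment; % inhibition from induction normalised to uninfected (0%) and infected (100%) wells.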

A short description of assay [3]: Natriuretic polypeptide receptor (hNpr1) antagonism - Pilot counterscreen GloSensor control cell line (AID 1347045; calls by dose curve; note: potency is the fitted concentration of half-maximal effect). In outline: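 HEK293 cGMP-sensor cells; 2% GloSensor reagent 2 h RT; LOPAC compounds in 1:5 titrations 30-50 min; 50 uM SNP 20 min; luminescence pre-read and post-read.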
The nature of assay [4]: NS1 protein of Zika virus - qHTS assay to identify small molecule inhibitors in human HEK 293 cells (AID 1347053). Note: series mostly up to about 46 µM; nearly all actives have a fitted effect of over 55% in size. In outline: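 Readout was TR-FRET using paired anti-NS1 antibodies after 24 h infection of HEK 293 cells with ZIKV MR766 (MOI = 0.5). Compound preceded virus by 1 h; reduced signal reflects lower NS1 expression.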
Assay [5] addresses T1, Tyrosine-protein phosphatase non-receptor type substrate 1 (Homo sapiens) + Leukocyte surface antigen CD47 (Homo sapiens) (UniProt P78324+Q08722). Kind of assay: CD47-SIRPalpha protein protein interaction - LANCE assay qHTS validation (AID 1347057; active = well fitted curve in the direction sought with a large enough effect in the signal ratio, with a control signal flat, not every such curve was filed as active; the % refers to the signal ratio; note: series mostly up to about 38 µM). The procedure, abridged: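 Inhibition of soluble CD47/SIRPalpha ectodomain association by titrated compounds, measured as 665/615 nm time-resolved FRET ratio after sequential 30 min room-temperature incubations.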

For assay [6], the target named is T1, Tyrosine-protein phosphatase non-receptor type substrate 1 (Homo sapiens) + Leukocyte surface antigen CD47 (Homo sapiens). Kind of assay: CD47-SIRPalpha protein protein interaction - HTRF assay qHTS validation (AID 1347058; active = well fitted curve in the direction sought with a large enough effect in the signal ratio, not every such curve was filed as active; the % refers to the signal ratio; note: series mostly up to about 38 µM). In outline:
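Soluble extracellular domains (6His-CD47, Avi-tag-biotinylated SIRPalpha) in PBS pH 7.4 with 0.05% IGEPAL CA-630. Compounds were preincubated 30 min at RT with CD47 and anti-His-Eu, then SIRPalpha and SAV-XL665 were added. TR-FRET 665/615 ratio.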

The target is the same in assay [7]. Kind of assay: CD47-SIRPalpha protein protein interaction - Alpha assay qHTS validation (AID 1347059).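 Note: bead proximity luminescence from CD47 binding SIRPalpha after compound preincubation with SIRPalpha.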 In outline:
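AlphaScreen signal between CD47-His (12.5 nM) and biotin-SIRPalpha (25 nM) soluble extracellular domains, bead-captured via Ni-NTA and streptavidin. Compounds, in 7-point titrations, met SIRPalpha 30 min before CD47; PBS pH 7.4 with 0.05% IGEPAL.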

Assay [8] deals with Parathyroid hormone/parathyroid hormone-related peptide receptor (Homo sapiens) (UniProt Q03431). Nature of the assay: qHTS for PTHR1 Agonists: Optimization Screen against the NCGC LOPAC library (AID 1347079).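 Note: GloSensor cAMP luminescence in HEK-293 GP2 cells expressing human PTHR1 with IBMX.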 In outline: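 Signal increase flags agonism. GP2 cells, derived from HEK-293, express human PTHR1 and a GloSensor cAMP construct.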
In assay [9] the target is N-terminal Xaa-Pro-Lys N-methyltransferase 1 (Homo sapiens) (UniProt Q9BV86). Kind of assay: qHTS Assay for Inhibitors of N-terminal methyltransferase 1 (NTMT1): LOPAC validation of the NTMT1 SAHH-coupled ThioGlo3 Assay (AID 1347143).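 Note: SAH from peptide methylation measured as thiol fluorescence via SAHH coupling and ThioGlo3; nearly all actives have a fitted effect of over 70% in size.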 Note: potency is the fitted concentration of half-maximal effect. The procedure, abridged: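 NTMT1 125nM + cpds (various conc.), 1 min RT; add SAM 100uM/SAHH 10uM/ThioGlo3 15uM (addition mix). SAHH-coupled thiol detection, Ex340/Em450, t0 and 30 min RT; signal normalized to background. LOPAC 1280-cpd pilot.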

Assay [10] has as its system Zika virus NS2B-NS3 protease (unlinked). Nature of the assay: Optimization of GU AMC qHTS for Zika virus inhibitors: Unlinked NS2B-NS3 protease assay (AID 1347151). Note: nearly all actives have a fitted effect of over 80% in size. Note: potency is the fitted concentration of half-maximal effect. In outline: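 Noncovalent NS2B hydrophilic domain–NS3 protease complex (25 nM final) in 10 mM Tris-HCl pH 8.0, 0.01% Tween 20; AMC substrate, room temperature 15 min (~20% conversion); fluorescence change normalized, 4-parameter Hill fit.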

The target of assay [11] is Atrial natriuretic peptide receptor 1 (Homo sapiens) (UniProt P16066). Nature of the assay: Natriuretic polypeptide receptor (hNpr1) antagonism - Pilot screen (AID 1347049; calls by dose curve;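 note: HEK293 cells with hNpr1 and GloSensor cGMP luciferase stimulated by 0.1 nM hNppA; agonist-evoked cGMP luminescence read 20 min after hNppA addition; series mostly up to about 58 µM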). In outline: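 Receptor antagonism read as cGMP-dependent luminescence in hNpr1/pGS-40F HEK293 cells: pre-read after 30 min compound exposure, post-read 20 min after hNppA agonist at 0.1 nM final, all at room temperature, protected from light; A-71915 titration as control.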

The target in assay [12] is Atrial natriuretic peptide receptor 2 (Homo sapiens) (UniProt P20594). Kind of assay: Natriuretic polypeptide receptor (hNpr2) antagonism - Pilot subtype selectivity assay (AID 1347050; calls by dose curve). The procedure, abridged: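 Antagonist mode: compounds (LOPAC1280, seven 1:5 dilutions) added 30 min before 1 nM hNppC stimulation of hNpr2-HEK293 cGMP-sensor cells; luminescence read before and 20 min after agonist at ambient temperature.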
Chain of Atrial natriuretic peptide receptor 2 (Homo sapiens) (P20594 whole entry, looked up): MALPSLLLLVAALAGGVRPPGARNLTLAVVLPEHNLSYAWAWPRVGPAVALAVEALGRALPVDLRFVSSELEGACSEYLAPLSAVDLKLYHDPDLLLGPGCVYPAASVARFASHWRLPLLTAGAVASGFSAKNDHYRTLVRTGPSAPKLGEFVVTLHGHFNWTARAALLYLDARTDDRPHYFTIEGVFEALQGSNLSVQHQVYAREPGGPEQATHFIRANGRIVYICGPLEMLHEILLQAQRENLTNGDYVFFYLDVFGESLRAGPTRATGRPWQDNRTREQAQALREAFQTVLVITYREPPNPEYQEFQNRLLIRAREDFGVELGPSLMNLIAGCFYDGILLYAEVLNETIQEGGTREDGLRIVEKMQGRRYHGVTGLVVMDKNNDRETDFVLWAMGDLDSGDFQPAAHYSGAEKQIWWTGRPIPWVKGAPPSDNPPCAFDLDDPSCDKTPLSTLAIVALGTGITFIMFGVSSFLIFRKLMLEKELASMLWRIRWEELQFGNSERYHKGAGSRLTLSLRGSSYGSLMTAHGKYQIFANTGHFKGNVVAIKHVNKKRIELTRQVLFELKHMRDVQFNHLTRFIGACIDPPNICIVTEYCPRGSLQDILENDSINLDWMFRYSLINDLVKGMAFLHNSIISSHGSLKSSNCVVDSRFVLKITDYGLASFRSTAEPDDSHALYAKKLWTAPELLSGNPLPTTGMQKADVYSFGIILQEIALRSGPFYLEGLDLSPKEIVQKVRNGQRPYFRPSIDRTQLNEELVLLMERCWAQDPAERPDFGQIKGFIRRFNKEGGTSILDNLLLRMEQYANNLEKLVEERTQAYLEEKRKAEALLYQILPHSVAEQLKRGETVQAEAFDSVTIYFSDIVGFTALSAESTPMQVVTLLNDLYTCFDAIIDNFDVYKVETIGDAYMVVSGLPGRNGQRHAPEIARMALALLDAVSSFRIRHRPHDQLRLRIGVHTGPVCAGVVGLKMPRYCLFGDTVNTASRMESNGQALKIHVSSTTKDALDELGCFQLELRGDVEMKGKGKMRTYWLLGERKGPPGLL

Chain of N-terminal Xaa-Pro-Lys N-methyltransferase 1 (Homo sapiens) (Q9BV86 whole entry, looked up): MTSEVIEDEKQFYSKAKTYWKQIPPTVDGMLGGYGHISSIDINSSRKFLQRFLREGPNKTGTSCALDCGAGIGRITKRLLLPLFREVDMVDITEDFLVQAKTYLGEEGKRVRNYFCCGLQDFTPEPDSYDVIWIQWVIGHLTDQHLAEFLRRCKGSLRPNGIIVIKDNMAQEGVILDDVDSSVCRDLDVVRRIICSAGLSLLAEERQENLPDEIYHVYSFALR
T1 sequence (P78324 whole entry, looked up, the tested form may be a part): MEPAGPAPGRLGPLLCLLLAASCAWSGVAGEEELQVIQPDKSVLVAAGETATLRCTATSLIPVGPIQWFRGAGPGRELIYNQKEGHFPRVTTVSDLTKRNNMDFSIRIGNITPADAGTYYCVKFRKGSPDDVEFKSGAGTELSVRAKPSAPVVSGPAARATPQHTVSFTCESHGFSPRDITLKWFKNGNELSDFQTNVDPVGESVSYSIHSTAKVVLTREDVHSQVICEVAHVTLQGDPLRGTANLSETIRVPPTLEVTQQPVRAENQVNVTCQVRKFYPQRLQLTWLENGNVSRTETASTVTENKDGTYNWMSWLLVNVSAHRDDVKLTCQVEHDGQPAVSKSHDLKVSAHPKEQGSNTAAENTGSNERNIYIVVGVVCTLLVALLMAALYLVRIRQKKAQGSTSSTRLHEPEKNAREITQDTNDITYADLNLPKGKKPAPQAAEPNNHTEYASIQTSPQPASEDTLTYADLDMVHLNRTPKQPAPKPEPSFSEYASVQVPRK
T1 sequence (Q08722 whole entry, looked up, the tested form may be a part): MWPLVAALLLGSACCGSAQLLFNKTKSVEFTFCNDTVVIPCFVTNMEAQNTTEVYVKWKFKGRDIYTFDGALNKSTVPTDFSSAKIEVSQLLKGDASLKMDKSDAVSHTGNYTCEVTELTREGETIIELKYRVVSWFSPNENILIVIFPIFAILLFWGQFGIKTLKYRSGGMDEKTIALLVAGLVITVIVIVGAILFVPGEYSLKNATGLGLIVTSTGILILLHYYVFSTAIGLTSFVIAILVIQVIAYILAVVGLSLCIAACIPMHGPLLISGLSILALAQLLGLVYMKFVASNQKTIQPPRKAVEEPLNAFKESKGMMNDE
Chain of Parathyroid hormone/parathyroid hormone-related peptide receptor (Homo sapiens) (Q03431 whole entry, looked up): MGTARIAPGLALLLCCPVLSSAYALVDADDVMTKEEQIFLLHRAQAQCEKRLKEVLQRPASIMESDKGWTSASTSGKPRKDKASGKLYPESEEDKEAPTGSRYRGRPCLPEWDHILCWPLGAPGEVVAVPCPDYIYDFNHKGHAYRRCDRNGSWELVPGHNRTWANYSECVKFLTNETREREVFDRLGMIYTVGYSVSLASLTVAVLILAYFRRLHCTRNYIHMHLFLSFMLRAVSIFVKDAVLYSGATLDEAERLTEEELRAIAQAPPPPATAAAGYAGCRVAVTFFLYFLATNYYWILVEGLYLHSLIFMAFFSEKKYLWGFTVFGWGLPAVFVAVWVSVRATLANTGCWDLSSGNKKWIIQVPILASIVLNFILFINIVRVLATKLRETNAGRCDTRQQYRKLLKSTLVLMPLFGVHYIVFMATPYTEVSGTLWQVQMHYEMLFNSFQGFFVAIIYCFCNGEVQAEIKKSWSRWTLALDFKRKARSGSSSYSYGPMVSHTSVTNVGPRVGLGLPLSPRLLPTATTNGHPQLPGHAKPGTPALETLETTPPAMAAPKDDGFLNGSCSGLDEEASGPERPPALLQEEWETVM
Chain of Atrial natriuretic peptide receptor 1 (Homo sapiens) (P16066 whole entry, looked up): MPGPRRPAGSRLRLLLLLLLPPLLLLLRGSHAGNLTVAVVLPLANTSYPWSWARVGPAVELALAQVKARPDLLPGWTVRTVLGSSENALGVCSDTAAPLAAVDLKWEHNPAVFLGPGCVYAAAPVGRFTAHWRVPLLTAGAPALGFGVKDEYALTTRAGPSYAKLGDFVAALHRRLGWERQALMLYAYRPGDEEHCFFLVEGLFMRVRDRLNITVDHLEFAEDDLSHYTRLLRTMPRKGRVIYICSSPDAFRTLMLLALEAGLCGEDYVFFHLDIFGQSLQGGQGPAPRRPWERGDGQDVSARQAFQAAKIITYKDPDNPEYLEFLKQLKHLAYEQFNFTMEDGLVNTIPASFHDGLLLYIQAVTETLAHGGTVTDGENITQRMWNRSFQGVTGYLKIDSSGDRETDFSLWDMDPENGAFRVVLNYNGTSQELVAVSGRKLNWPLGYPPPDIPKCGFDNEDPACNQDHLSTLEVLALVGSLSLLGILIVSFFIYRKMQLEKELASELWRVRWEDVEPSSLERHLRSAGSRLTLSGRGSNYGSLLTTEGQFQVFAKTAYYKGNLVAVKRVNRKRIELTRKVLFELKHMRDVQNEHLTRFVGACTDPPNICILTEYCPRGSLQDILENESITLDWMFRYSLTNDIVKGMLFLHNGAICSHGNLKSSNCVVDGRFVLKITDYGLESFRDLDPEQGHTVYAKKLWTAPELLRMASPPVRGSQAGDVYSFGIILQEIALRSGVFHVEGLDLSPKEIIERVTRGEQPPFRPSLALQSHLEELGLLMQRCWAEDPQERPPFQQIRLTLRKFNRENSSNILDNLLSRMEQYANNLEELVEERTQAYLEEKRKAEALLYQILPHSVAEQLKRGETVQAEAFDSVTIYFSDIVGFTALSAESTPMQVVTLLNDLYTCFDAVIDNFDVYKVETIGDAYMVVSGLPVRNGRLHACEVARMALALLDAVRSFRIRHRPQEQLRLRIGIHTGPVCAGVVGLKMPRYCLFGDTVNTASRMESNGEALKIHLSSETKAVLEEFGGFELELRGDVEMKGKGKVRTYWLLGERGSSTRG

As for `c1ccc(C(NCCNC(c2ccccc2)c2ccccc2)c2ccccc2)cc1`, the Potency result in [1], in assay [2], in assay [4], in [5], in [7] and in assay [8] was “inactive” each time. The Potency entry in assay [9] and in [10] was “inactive” throughout. Besides, the Potency in assay [3] was 13.1 µM (active). The result in assay [6] was inactive.

`CN1CCC2(CCN3CCc4c(oc5ccccc45)C3C2)N(C)C1=O` (stereo unspecified): the Potency result in assay [1], in assay [2], in assay [11], in assay [12], in assay [4] and in [5] was “inactive” in each case. Besides, the Potency entry in [7] and in assay [8] was “inactive” in each case. For the same compound, the outcome in [6] was inactive.

For the compound `CC(N)(Cc1ccc(O)cc1)C(=O)O` (stereo unspecified), the Potency entry in assay [1], in assay [2], in assay [12], in assay [4], in [5] and in assay [7] was “inactive” each time. Also, the Potency entry in [9] and in [10] was “inactive” each time. Further, in assay [6], the outcome was inactive.

Turning to `COc1ccc(C(=O)NCc2cccnc2)cc1C(=O)NCc1cccnc1`, the Potency result in assay [1], in assay [2], in [12], in assay [4], in assay [5] and in assay [7] was “inactive” each time. The Potency entry in assay [8], in [9] and in assay [10] was “inactive” throughout. In addition, in assay [6], the result was inactive.

Regarding `COc1ccccc1N1CCN(CCCCN2C(=O)c3ccccc3C2=O)CC1`, the Potency result in assay [1], in assay [2], in [11], in [12], in assay [4] and in assay [5] was “inactive” throughout. Besides, the Potency result in assay [7], in assay [8] and in [9] was “inactive” in each case. For the same compound, the outcome in assay [6] was inactive. The Potency in assay [10] was 23.8 µM (active).

With `CCCCC[C@H](CC(=O)NO)C(=O)N[C@H](C(=O)N1CCC[C@H]1CO)C(C)C`, the Potency entry in assay [1], in [2], in assay [11], in assay [12], in assay [4] and in [5] was “inactive” in each case. In addition, the Potency result in assay [7], in assay [8], in assay [9] and in assay [10] was “inactive” throughout. In addition, in [6], the result was inactive.

For `c1ccc(CN2CCC3(CCCc4ccccc43)CC2)cc1`, the Potency entry in [1], in [2], in [3], in assay [12], in [5] and in assay [7] was “inactive” throughout. The Potency result in assay [8] and in assay [10] was “inactive” each time. Moreover, the outcome in [6] was inactive. Moreover, the Potency in assay [9] was 50.1 µM (active).

Take `CCC1(O)CC2CN(CCc3c([nH]c4ccccc34)[C@@](C(=O)OC)(c3cc4c(cc3OC)N(C)C3[C@]45CCN4CC=C[C@@](CC)([C@@H](OC(C)=O)[C@]3(O)C(=O)OC)[C@H]45)C2)C1` (stereo partly specified): the Potency entry in assay [1], in [2], in [3], in assay [12] and in assay [8] was “inactive” in each case.

Take `c1ccc(C2CN3CCSC3=N2)cc1` (stereo unspecified): the Potency entry in assay [1], in assay [2], in assay [11], in assay [12], in [4] and in assay [5] was “inactive” each time. Also, the Potency entry in assay [7], in assay [8], in assay [9] and in [10] was “inactive” in each case. In [6], the result was inactive.
